# TRPV1 agonist = HTS Assay for Compounds that Act as Agonists of the Vanilloid Receptor 1 | Transient receptor potential cation channel subfamily V member 1 (Homo sapiens), Q8NER1 | TRPV1-expressing cells, Fluo-8 calcium influx, agonist mode | activation, % at 8.33 µM | 320,000 tested, 0.19% active | AID 540275, 2011; in the data active = activation above about 80%; inconclusive = between about 30% and that limit
# Target sequence (Q8NER1 whole entry, looked up): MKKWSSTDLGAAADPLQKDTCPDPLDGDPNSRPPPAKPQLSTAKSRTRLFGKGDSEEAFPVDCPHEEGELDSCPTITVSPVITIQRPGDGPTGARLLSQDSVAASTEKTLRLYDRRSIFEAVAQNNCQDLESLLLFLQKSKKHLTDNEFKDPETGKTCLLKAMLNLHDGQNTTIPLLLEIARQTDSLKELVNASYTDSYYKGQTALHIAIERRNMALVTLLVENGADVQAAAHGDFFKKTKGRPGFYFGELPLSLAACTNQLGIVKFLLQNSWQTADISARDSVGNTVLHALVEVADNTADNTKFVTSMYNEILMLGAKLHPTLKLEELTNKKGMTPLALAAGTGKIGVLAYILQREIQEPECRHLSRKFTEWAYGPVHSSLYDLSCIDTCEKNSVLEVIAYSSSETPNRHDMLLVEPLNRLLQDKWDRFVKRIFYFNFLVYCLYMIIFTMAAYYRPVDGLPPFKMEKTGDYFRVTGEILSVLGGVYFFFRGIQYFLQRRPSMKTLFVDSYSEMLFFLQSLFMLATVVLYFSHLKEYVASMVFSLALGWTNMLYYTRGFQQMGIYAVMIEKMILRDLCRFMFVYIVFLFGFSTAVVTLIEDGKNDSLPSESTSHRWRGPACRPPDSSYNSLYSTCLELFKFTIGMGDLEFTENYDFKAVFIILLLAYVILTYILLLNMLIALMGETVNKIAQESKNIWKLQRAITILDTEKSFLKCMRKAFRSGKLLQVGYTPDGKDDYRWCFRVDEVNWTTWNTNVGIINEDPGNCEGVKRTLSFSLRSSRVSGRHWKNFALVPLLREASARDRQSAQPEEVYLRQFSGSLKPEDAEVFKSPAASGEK
#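 TRPV1-expressing cells were cultured overnight at 35.5C and loaded with Fluo-8 calcium dye for 40 to 90 min at room temperature. After a 10 s baseline, compound was added and calcium influx was read kinetically for 3 min (ex 480/em 520 nm).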
# KCNH2 3.1 inh = qHTS for Inhibitors of KCHN2 3.1: Mutant qHTS | Potassium voltage-gated channel subfamily H member 2, brain isoform KCNH2 3.1 (human) | U2OS KCNH2 3.1, thallium flux FluxOr; stronger effect = lower value | activity change, % (tested at about 1.8 µM) | 340,000 tested, 0.95% active | AID 720553, 2013;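 active = maximum activity change below -70%; inconclusive = maximum activity change from -70% to -50%; inactive = maximum activity change above -50%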;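 note: thallium influx rate constant from kinetic fluorescence after stimulation buffer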
#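 Kinetic fluorescence (2 min after stimulation buffer) measures Tl+ influx through KCNH2 3.1 expressed by viral transduction in U2OS cells; the rate constant is normalized against DMSO controls serving as positive and negative references.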
# ClpP mod = qHTS Assay for Activators of ClpP | purified B. subtilis ClpP, FRET peptide cleavage, 20 min | 340,000 tested, 1.9% active | Potency, µM (top dose mostly 57.5 µM) | AID 651965, 2013 | ATP-dependent Clp protease proteolytic subunit (Bacillus subtilis (strain 168)), P80244; active = well fitted falling curve with a large enough effect; inconclusive = small, poorly fitted or top-dose-only effect; inactive = no such curve, though single readings can be large or run the other way; note: the source files actives as falling curves though it sought activators and does not explain the sign; nearly all actives have a fitted effect of over 65% in size
#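 Purified B. subtilis ClpP, 10 microg/mL final in Tris/HCl pH8 with KCl, BSA, glycerol and Tween-20, cleaved an Abz/nitrotyrosine-quenched decapeptide. Fluorescence (ex 320, em 430) was read at 0 and 20 min at room temperature. Delta was normalized to 5.8 microM ADEP and DMSO/no-enzyme controls.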
# TRPV1 PAM = HTS Assay for Compounds that Act as Potentiators of the Vanilloid Receptor 1. TRPV1-expressing cells, Fluo-8 calcium influx, capsaicin EC20 potentiation. AID 540277, 2011. potentiation, % at 8.33 µM. 320,000 tested, 0.02% active; in the data active = potentiation above about 80%; inconclusive = between about 30% and that limit
#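 Fluo-8 calcium influx in TRPV1-expressing cells, kinetic read (ex 480/em 520 nm). Compound added and read 3 min for agonist activity, followed by capsaicin at EC20 final and 2 min further read for enhancement.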
# p53 reactivator = qHTS assay for re-activators of p53 using a Luc reporter. H1299 p53-A138V BP100-luciferase reporter, luminescence, 24 h. Potency, µM (titrated, usually from 92.2 µM), usual class: activators. 320,000 tested, 0.063% active. AID 504706, 2011; active = well fitted activation curve with a large enough effect; inconclusive = small, poorly fitted or top-dose-only effect; inactive = no such curve, though single readings can be large or run the other way; note: nearly all actives have a fitted effect of over 45% in size
#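 p53-null H1299 cells stably carrying temperature-sensitive p53-A138V and a BP100-luciferase reporter were pinned with compounds (4-point, 1:5 series) and held 24 hrs at 37 deg C. Luminescence was read 10 min after detection reagent.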
# KCNH2 WT inh = qHTS for Inhibitors of KCHN2 3.1: Wildtype qHTS | activity change, % at 1.84 µM | U2OS, BacMam KCNH2, thallium flux FluxOr; stronger effect = lower value | 340,000 tested, 0.37% active;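 active = maximum activity change below -70%; inconclusive = maximum activity change between -70% and -50%; inactive = maximum activity change above -50%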
#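 U2OS cells were transduced with wild-type KCNH2 virus (2.03 x 10^8 / mL) for 4 h at room temperature, then cultured overnight at 37 C. Thallium flux was read with FluxOr dye. Rate constants were normalized to DMSO controls.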
# Hits are given with their value; n = inactive; u = inconclusive; x = no result shown. A selection: hits, their analogues and other compounds. The true share with any hit is near 2.6%.
SMILES,TRPV1 agonist,KCNH2 3.1 inh,ClpP mod,TRPV1 PAM,p53 reactivator,KCNH2 WT inh
COc1ccc(CNC(=O)c2cc3cccc4c3n2CC(C)S4)cc1 (configuration not stated),x,x,32µM,x,x,x
O=c1cc(CN2CCN(c3ccccc3F)CC2)c2c(ccc3ccccc32)o1,x,x,28µM,x,x,x
C=CCn1c(SCC(=O)Nc2ccc3c(c2)CCC3)nnc1-c1cccs1,n,-76,n,n,n,-94
O=C(CSc1oc(-c2ccccc2)nc1S(=O)(=O)c1ccc(Br)cc1)c1ccccc1,x,x,n,x,x,x
O=C(Nc1ccc2oc(-c3ccccc3F)nc2c1)c1ccccc1Cl,x,x,n,x,x,x
CC(=O)Nc1ccc(CCNC(=O)c2ccc3ccccc3c2O)cc1,x,n,25.1µM,x,x,n
OC(CNCCc1ccc(C(F)(F)F)cc1)COC(c1ccccc1)c1ccccc1 (configuration not stated),n,-74,n,n,n,x
O=c1[nH]cnc2n[nH]nc12,x,x,n,x,x,x
COC(=O)c1cc(COc2ccc3oc(C)c(C(=O)OC(C)C)c3c2)c(C)o1,n,n,2.5µM,n,n,n
CC(C)Cc1nc2oc3c(Cl)ncnc3c2c2c1CCC2,n,n,31.6µM,n,n,n
O=C(Nc1ccnn1C1CCN(CCCc2ccccc2)CC1)c1cccc(F)c1,n,-104,n,n,u,-89
O=C(COC(=O)c1cc(S(=O)(=O)N2CCOCC2)ccc1O)Nc1cc(S(=O)(=O)N2CCCC2)ccc1Cl,n,-194,x,u,n,-146
COc1ccc2[nH]c(=O)c(CN(CCO)C(=O)c3cccs3)cc2c1,n,n,n,n,n,n
O=C(N/N=C/c1cc(Cl)ccc1O)C(=O)Nc1ccccc1OC(F)(F)C(F)F,u,n,n,n,u,n
Cc1ccc2[nH]c(=O)c(CN(CCc3ccccc3)C(c3nnnn3Cc3ccco3)C(C)C)cc2c1 (configuration not stated),n,n,x,n,n,n
Cc1cccn2c(=O)c3cc(C(N)=S)c(=N)n(CCCOC(C)C)c3nc12,n,n,16µM,u,n,n
Cc1ccc(S(=O)(=O)NC23CC4CC(CC(C4)C2)C3)cc1,n,n,n,n,n,n
COc1ccc(-c2nc3nc(C)cc(C)n3n2)cc1,n,n,16µM,n,u,n
Cc1ccn2cc(-c3cnoc3C)nc2c1,n,n,14.1µM,n,u,n
COc1cc2c(NC3CCN(C)CC3)nc(N3CCCN(C)CC3)nc2cc1OCc1ccccc1,x,x,n,x,x,x
Cc1c(C#N)c2ncnc(-c3ccccc3)c2n1-c1ccccc1,n,n,35µM,n,n,n
CC(=O)/C=C\c1cn(-c2ncc(C(F)(F)F)cc2Cl)c2ccccc12,u,n,n,n,n,n
CCOc1cc(C(=O)N2CCC(CC3CC(c4ccccc4)=NO3)(C(=O)NCc3ccc(OC)cc3)CC2)cc(OCC)c1OCC (configuration not stated),x,n,n,x,x,n
Cc1ccc(S(=O)(=O)c2nnn3c2nc(NC(C)c2ccccc2)c2sccc23)cc1 (configuration not stated),x,x,n,x,x,x
COc1ccc(C(=O)NC2CC2)cc1OC1CCN(Cc2cnn(C)c2C)CC1,n,n,n,n,n,n
SMILES,TRPV1 agonist,KCNH2 3.1 inh,ClpP mod,TRPV1 PAM,p53 reactivator,KCNH2 WT inh
CCOC(=O)c1cc2c(=O)n3ccccc3nc2n(Cc2ccccc2Cl)c1=N,n,x,x,n,n,x
Cc1ccc(NC(=O)C2CCN(S(=O)(=O)c3ccc(F)cc3)CC2)cc1,u,n,n,n,n,n
CCOC(=O)C1CCN(C(=O)Nc2ccc3oc(C)nc3c2)CC1,n,n,n,n,n,n
O=C(NCCCc1ccccc1)c1ccc(CS(=O)Cc2ccc(Cl)cc2)o1 (configuration not stated),n,-85,n,n,n,n
COc1ccccc1CC(O)CC1c2c(cc3c(c2OC)OCO3)CCN1C (configuration not stated),x,n,n,x,x,n
COc1ccc(-n2cccc2/C=C2/NC(=O)N(c3cccc(Cl)c3)C2=O)cc1,n,n,25µM,n,n,n
O=C(CC12CC3CC(CC(C3)C1)C2)NC(=S)Nc1ccc(CN2CCOCC2)cc1,n,-77,x,n,n,n
CCOC(=O)c1c(N)c2cc([N+](=O)[O-])ccc2n1C,n,-97,n,n,n,n
CC(=O)NS(=O)(=O)c1ccc(NC(=S)NC(=O)c2ccco2)cc1,n,n,n,n,n,n
CC(Oc1ccc(-c2ccccc2)cc1)C(=O)N1CCOCC1 (configuration not stated),u,n,25µM,n,n,n
Cc1cc2nc(-c3cccnc3SCC(=O)NC3CC3)[nH]c2cc1C,n,x,x,n,n,x
CSC(=NC#N)N1CCN(c2ccc([N+](=O)[O-])cc2)CC1,n,-79,x,n,n,n
CCN(CC)CCCN(Cc1cc2cc3c(cc2[nH]c1=O)OCO3)C(=S)Nc1ccc(OC)cc1,n,n,x,n,n,n
O=C1CC(c2ccccc2)Cc2[nH]c(=O)c(-c3nc(-c4ccc(F)cc4)cs3)cc21 (configuration not stated),n,x,n,n,x,x
Cc1c(NC(=O)Cc2ccc(F)cc2)cccc1-c1nc2cccnc2s1,x,x,n,x,x,x
C[N+]1(CC(=O)c2ccc(Cl)cc2)CCOCC1,x,x,n,x,x,x
N#Cc1ccc(S(=O)(=O)N2CCN(c3nc(-c4ccccc4)nc4ccccc34)CC2)cc1,x,x,n,x,x,x
Cc1cc(Cn2nc(C(=O)NCc3cccc(C(F)(F)F)c3)cc2-c2ccccc2)on1,n,-83,n,n,n,n
Cc1ccc2nc3c(cc(C#N)c(=O)n3-c3nccs3)c(=O)n2c1,n,n,2.5µM,n,n,n
CCN(CC)c1ccc2cc(-c3nc4ccccc4n3C)c(=O)oc2c1,x,n,n,x,u,n
